Structures are written as SMILES. Inconclusive results are not listed. Where a call stands in place of a potency, no number is given. Active and inactive are the calls of the source. The call rests on the fitted dose curve; in most records, active means well fitted activation curve with a large enough effect in the repeat runs; inconclusive means weak or mixed curves; inactive means flat fitted curve, though single readings scatter.

The test addresses Nuclear receptor subfamily 1 group I member 2 (Homo sapiens) (UniProt O75469). Nature of the test: Human pregnane X receptor (PXR) activation by small molecules, qHTS assay (AID 1346985). Further: nearly all actives have a fitted effect of over 40% in size. The conditions noted are these: DPX-2 HepG2 CYP3A4-luciferase, 24 h; series mostly up to 38.3 µM. Put shortly:
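DPX-2 cells (HepG2 co-transfected with a PXR response element and a CYP3A4-promoter luciferase construct) were seeded at 2,000 per well, rested 5 hr at 37C, then exposed to DMSO-dissolved compounds for 24 hr. Activation was read as luciferase luminescence.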
(Quantitative high-throughput screening tests each substance at several concentrations.)
Turning to `O=C(O)C1=C(CSc2nnnn2CS(=O)(=O)O)CS[C@@H]2[C@H](NC(=O)[C@H](O)c3ccccc3)C(=O)N12`, the Potency entry was “inactive”. Under `CCOc1ccc(N=Nc2ccc(N)cc2N)cc1` stands “inactive”; under `O=C(O)[C@H]1/C(=C/CO)O[C@@H]2CC(=O)N21`, “inactive”.

Regarding `CNCC(O)c1ccc(OC(=O)C(C)(C)C)c(OC(=O)C(C)(C)C)c1` (configuration not stated), the Potency result is “inactive”.

On to `COc1cc(-c2ccc(-[n+]3nc(-c4ccccc4)nn3-c3ccc([N+](=O)[O-])cc3)c(OC)c2)ccc1-[n+]1nc(-c2ccccc2)nn1-c1ccc([N+](=O)[O-])cc1`, for which the Potency result was “inactive”. As for `CCOC(=O)O[C@]1(C(=O)COC(=O)CC)CC[C@H]2[C@@H]3CCC4=CC(=O)C=C[C@]4(C)[C@H]3[C@@H](O)C[C@@]21C`, the Potency result is “inactive”. As to `CC[C@H](C)[C@@H]1NC(=O)[C@H](Cc2ccc(O)cc2)NC(=O)[C@@H](N)CSSC[C@@H](C(=O)N2CCC[C@H]2C(=O)N[C@@H](CC(C)C)C(=O)NCC(N)=O)NC(=O)[C@H](CC(N)=O)NC(=O)[C@H](CCC(N)=O)NC1=O`, the Potency result is “inactive”. In the case of `NS(=O)(=O)c1cc2c(cc1Cl)NC(Cc1ccccc1)NS2(=O)=O` (configuration not stated), the Potency entry was “inactive”. Under `C[N+]1(C)[C@@H]2CC(OC(=O)C(O)(c3cccs3)c3cccs3)C[C@H]1[C@@H]1O[C@@H]12` (some centres not stated) stands “inactive”. With `CC(C)[C@@H]1CC[C@@H](C)C[C@H]1OC(=O)c1ccccc1O`, the Potency entry was “inactive”.

Consider `CC(C)[C@@H](N)C(=O)O`, for which the Potency entry was “inactive”.

As to `CC(C)(C)CC(C)(C)c1cc(Cc2cc(C(C)(C)CC(C)(C)C)cc(-n3nc4ccccc4n3)c2O)c(O)c(-n2nc3ccccc3n2)c1`, the Potency entry is “inactive”.
